Measurements: PMC5540273 (PLoS ONE, 2017)

Columns and labels:
Conditions in all cases: concentration: 1 μM, replicates: in singlicate; n = 1
[1] = tested on: T1, AMPK-alpha1
T1 construct: gene PRKAA1

[2] = tested on: T2, AMPK-alpha2
T2 construct: gene PRKAA2

[3] = tested on: ANKK1
[4] = tested on: T3, ARK5
T3 construct: gene NUAK1

[5] = tested on: T4, ASK1
T4 construct: gene MAP3K5

[6] = tested on: T5, ASK2
T5 construct: gene MAP3K6

[7] = tested on: AURKA
[8] = tested on: AURKB
[9] = tested on: AURKC
[10] = tested on: AXL
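Further: KINOMEscan kinase panel screen.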

Row | SMILES | %Inh [1] | %Inh [2] | %Inh [3] | %Inh [4] | %Inh [5] | %Inh [6] | %Inh [7] | %Inh [8] | %Inh [9] | %Inh [10]
1 | CSc1ccc(-c2nc3n(c2-c2ccncc2)CCC3)cc1 [SKF-105561] | 0% | 0% | 0% | 0% | 12% | 17% | 10% | 0% | 0% | 0%
2 | CNC(=O)c1ccc(C)c(-n2c(C)cc(OCc3ccc(F)cc3F)c(Br)c2=O)c1 | 0% | 5% | 0% | 0% | 15% | 0% | 0% | 0% | 0% | 0%
3 | COc1ccc(CSc2nnc(-c3ccc4nccn4c3)o2)cc1C(F)(F)F | 3% | 9% | 0% | 9% | 0% | 44% | 0% | 22% | 15% | 20%
4 | COc1ccc(Nc2nccc(N3CCC(NC(=O)c4cc5ccccc5s4)C3)n2)cc1 (centres unmarked) [GSK1379738] | 0% | 3% | 3% | 19% | 12% | 11% | 14% | 0% | 22% | 7%
5 | COC(=O)C(Cc1ccccc1)NC(=O)NC1CCN(c2ccnc(Nc3ccc(F)cc3)n2)C1 (centres unmarked) [GSK1379714] | 7% | 0% | 0% | 0% | 5% | 0% | 43% | 11% | 35% | 3%
